Reference: the supplement of paper PMC4466140

Tests used:
Test in all cases: SPOT peptide array binding signal intensity (averaged, normalized) (arbitrary units (background-subtracted, floor 0; scale differs between SH3 domains)); higher = stronger binding of the SH3 domain to the peptide
AgAbp1 = molecular target: AgAbp1
In short: (§1)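 GST-fused SH3 domains, from four yeast species, were produced in E. coli BL21(DE3) and captured on glutathione Sepharose. Membranes of cellulose carrying synthetic 15-mer peptides, in which cysteines had been replaced by serines, were exposed to each domain at 10 μg/ml overnight at 4°C in TBS-based blocking buffer. After anti-GST antibody, an HRP anti-mouse secondary and luminol, spots were imaged and quantified using Genespotter. Binding signal is normalized and background-subtracted spot intensity, averaged over replicates, in arbitrary units that differ between domains.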

AgBbc1 = molecular target: AgBbc1
In short: as §1

AgBem1-D1 = molecular target: AgBem1-D1
In short: as §1

AgBzz1-D1 = molecular target: AgBzz1-D1
In short: as §1

AgBzz1-D2 = molecular target: AgBzz1-D2
In short: as §1

AgCyk3 = molecular target: AgCyk3
In short: as §1

AgFus1 = molecular target: AgFus1
In short: as §1

AgHof1 = molecular target: AgHof1
In short: as §1

AgHse1 = molecular target: AgHse1
In short: as §1

AgLsb1 = molecular target: AgLsb1
In short: as §1

AgLsb4 = molecular target: AgLsb4
In short: as §1

AgMyo5 = molecular target: AgMyo5
In short: as §1

AgNbp2 = molecular target: AgNbp2
In short: as §1

AgRvs167 = molecular target: AgRvs167
In short: as §1

AgSho1 = molecular target: AgSho1
In short: as §1

AgSla1-D1-D2 = molecular target: AgSla1-D1-D2
In short: as §1

AgSla1-D3 = molecular target: AgSla1-D3
In short: as §1

CaAbp1-D1 = molecular target: CaAbp1-D1
In short: as §1

CaAbp1-D2 = molecular target: CaAbp1-D2
In short: as §1

CaBbc1 = molecular target: CaBbc1
In short: as §1

CaBem1-D1 = molecular target: CaBem1-D1
In short: as §1

CaBzz1-D1 = molecular target: CaBzz1-D1
In short: as §1

CaBzz1-D2 = molecular target: CaBzz1-D2
In short: as §1

CaCyk3 = molecular target: CaCyk3
In short: as §1

CaFus1 = molecular target: CaFus1
In short: as §1

CaHof1 = molecular target: CaHof1
In short: as §1

CaHse1 = molecular target: CaHse1
In short: as §1

CaLsb1 = molecular target: CaLsb1
In short: as §1

CaLsb4 = molecular target: CaLsb4
In short: as §1

CaMyo5 = molecular target: CaMyo5
In short: as §1

CaNbp2 = molecular target: CaNbp2
In short: as §1

CaRvs167 = molecular target: CaRvs167
In short: as §1

CaRvs167-3 = molecular target: CaRvs167-3
In short: as §1

CaSho1 = molecular target: CaSho1
In short: as §1

CaSla1-D1-D2 = molecular target: CaSla1-D1-D2
In short: as §1

CaSla1-D3 = molecular target: CaSla1-D3
In short: as §1

ScAbp1 = molecular target: ScAbp1
In short: as §1

ScBbc1 = molecular target: ScBbc1
In short: as §1

ScBem1-D1 = molecular target: ScBem1-D1
In short: as §1

ScBzz1-D1 = molecular target: ScBzz1-D1
In short: as §1

ScBzz1-D2 = molecular target: ScBzz1-D2
In short: as §1

ScCyk3 = molecular target: ScCyk3
In short: as §1

ScFus1 = molecular target: ScFus1
In short: as §1

ScHof1 = molecular target: ScHof1
In short: as §1

ScHse1 = molecular target: ScHse1
In short: as §1

ScLsb1 = molecular target: ScLsb1
In short: as §1

ScLsb2 = molecular target: ScLsb2
In short: as §1

ScLsb3 = molecular target: ScLsb3
In short: as §1

ScLsb4 = molecular target: ScLsb4
In short: as §1

ScMyo3 = molecular target: ScMyo3
In short: as §1

ScMyo5 = molecular target: ScMyo5
In short: as §1

ScNbp2 = molecular target: ScNbp2
In short: as §1

ScPex13 = molecular target: ScPex13
In short: as §1

ScRvs167 = molecular target: ScRvs167
In short: as §1

ScSho1 = molecular target: ScSho1
In short: as §1

ScSla1-D1-D2 = molecular target: ScSla1-D1-D2
In short: as §1

ScSla1-D3 = molecular target: ScSla1-D3
In short: as §1

SpAbp1-D1 = molecular target: SpAbp1-D1
In short: as §1

SpBbc1 = molecular target: SpBbc1
In short: as §1

SpBzz1-D1 = molecular target: SpBzz1-D1
In short: as §1

SpBzz1-D2 = molecular target: SpBzz1-D2
In short: as §1

SpCyk3 = molecular target: SpCyk3
In short: as §1

SpHof1 = molecular target: SpHof1
In short: as §1

SpHof1-2 = molecular target: SpHof1-2
In short: as §1

SpHof1-3 = molecular target: SpHof1-3
In short: as §1

SpHse1 = molecular target: SpHse1
In short: as §1

SpLsb1 = molecular target: SpLsb1
In short: as §1

SpLsb4 = molecular target: SpLsb4
In short: as §1

SpMyo1 = molecular target: SpMyo1
In short: as §1

SpNbp2 = molecular target: SpNbp2
In short: as §1

SpPex13 = molecular target: SpPex13
In short: as §1

SpRvs167 = molecular target: SpRvs167
In short: as §1

SpSla1-D1-D2 = molecular target: SpSla1-D1-D2
In short: as §1

SpSla1-D3 = molecular target: SpSla1-D3
In short: as §1

DKSRPPRPPPKPLHL
SPOT peptide array binding signal intensity (AgAbp1): 1130
SPOT peptide array binding signal intensity (AgBbc1): 193
SPOT peptide array binding signal intensity (AgBem1-D1): ≤ 0
SPOT peptide array binding signal intensity (AgBzz1-D1): 256
SPOT peptide array binding signal intensity (AgBzz1-D2): 134
SPOT peptide array binding signal intensity (AgCyk3): ≤ 0
SPOT peptide array binding signal intensity (AgFus1): 0.5
SPOT peptide array binding signal intensity (AgHof1): 14.2
SPOT peptide array binding signal intensity (AgHse1): ≤ 0
SPOT peptide array binding signal intensity (AgLsb1): 1.5
SPOT peptide array binding signal intensity (AgLsb4): 15
SPOT peptide array binding signal intensity (AgMyo5): 62.2
SPOT peptide array binding signal intensity (AgNbp2): 62.5
SPOT peptide array binding signal intensity (AgRvs167): 1.33
SPOT peptide array binding signal intensity (AgSho1): 250
SPOT peptide array binding signal intensity (AgSla1-D1-D2): ≤ 0
SPOT peptide array binding signal intensity (AgSla1-D3): 9
SPOT peptide array binding signal intensity (CaAbp1-D1): 782
SPOT peptide array binding signal intensity (CaAbp1-D2): 1940
SPOT peptide array binding signal intensity (CaBbc1): 334
SPOT peptide array binding signal intensity (CaBem1-D1): 120
SPOT peptide array binding signal intensity (CaBzz1-D1): 2800
SPOT peptide array binding signal intensity (CaBzz1-D2): 578
SPOT peptide array binding signal intensity (CaCyk3): 34.5
SPOT peptide array binding signal intensity (CaFus1): ≤ 0
SPOT peptide array binding signal intensity (CaHof1): 0.5
SPOT peptide array binding signal intensity (CaHse1): 63.2
SPOT peptide array binding signal intensity (CaLsb1): ≤ 0
SPOT peptide array binding signal intensity (CaLsb4): 471
SPOT peptide array binding signal intensity (CaMyo5): 0.5
SPOT peptide array binding signal intensity (CaNbp2): 56
SPOT peptide array binding signal intensity (CaRvs167): 5.33
SPOT peptide array binding signal intensity (CaRvs167-3): 2
SPOT peptide array binding signal intensity (CaSho1): 5.5
SPOT peptide array binding signal intensity (CaSla1-D1-D2): 458
SPOT peptide array binding signal intensity (CaSla1-D3): 14.2
SPOT peptide array binding signal intensity (ScAbp1): 516
SPOT peptide array binding signal intensity (ScBbc1): 14.5
SPOT peptide array binding signal intensity (ScBem1-D1): ≤ 0
SPOT peptide array binding signal intensity (ScBzz1-D1): 118
SPOT peptide array binding signal intensity (ScBzz1-D2): 3
SPOT peptide array binding signal intensity (ScCyk3): ≤ 0
SPOT peptide array binding signal intensity (ScFus1): ≤ 0
SPOT peptide array binding signal intensity (ScHof1): 0.5
SPOT peptide array binding signal intensity (ScHse1): ≤ 0
SPOT peptide array binding signal intensity (ScLsb1): 210
SPOT peptide array binding signal intensity (ScLsb2): ≤ 0
SPOT peptide array binding signal intensity (ScLsb3): 1660
SPOT peptide array binding signal intensity (ScLsb4): 11
SPOT peptide array binding signal intensity (ScMyo3): 170
SPOT peptide array binding signal intensity (ScMyo5): 306
SPOT peptide array binding signal intensity (ScNbp2): 244
SPOT peptide array binding signal intensity (ScPex13): 669
SPOT peptide array binding signal intensity (ScRvs167): 47.7
SPOT peptide array binding signal intensity (ScSho1): 379
SPOT peptide array binding signal intensity (ScSla1-D1-D2): 83
SPOT peptide array binding signal intensity (ScSla1-D3): ≤ 0
SPOT peptide array binding signal intensity (SpAbp1-D1): 1120
SPOT peptide array binding signal intensity (SpBbc1): ≤ 0
SPOT peptide array binding signal intensity (SpBzz1-D1): 684
SPOT peptide array binding signal intensity (SpBzz1-D2): 1.5
SPOT peptide array binding signal intensity (SpCyk3): 1
SPOT peptide array binding signal intensity (SpHof1): ≤ 0
SPOT peptide array binding signal intensity (SpHof1-2): ≤ 0
SPOT peptide array binding signal intensity (SpHof1-3): 90.8
SPOT peptide array binding signal intensity (SpHse1): 16.8
SPOT peptide array binding signal intensity (SpLsb1): 362
SPOT peptide array binding signal intensity (SpLsb4): 746
SPOT peptide array binding signal intensity (SpMyo1): 466
SPOT peptide array binding signal intensity (SpNbp2): ≤ 0
SPOT peptide array binding signal intensity (SpPex13): ≤ 0
SPOT peptide array binding signal intensity (SpRvs167): 276
SPOT peptide array binding signal intensity (SpSla1-D1-D2): ≤ 0
SPOT peptide array binding signal intensity (SpSla1-D3): ≤ 0

WRPRIVPILPYITRL
SPOT peptide array binding signal intensity (CaNbp2): 574
SPOT peptide array binding signal intensity (CaRvs167): 54
SPOT peptide array binding signal intensity (CaRvs167-3): 56
SPOT peptide array binding signal intensity (CaSho1): 298
SPOT peptide array binding signal intensity (CaSla1-D1-D2): 6
SPOT peptide array binding signal intensity (CaSla1-D3): 2
SPOT peptide array binding signal intensity (ScAbp1): 17
SPOT peptide array binding signal intensity (ScBbc1): 4.25
SPOT peptide array binding signal intensity (ScBem1-D1): 1
SPOT peptide array binding signal intensity (ScBzz1-D1): 1.5
SPOT peptide array binding signal intensity (ScBzz1-D2): 15.5
SPOT peptide array binding signal intensity (ScCyk3): 33
SPOT peptide array binding signal intensity (ScFus1): 75
SPOT peptide array binding signal intensity (ScHof1): 365
SPOT peptide array binding signal intensity (ScHse1): 636
SPOT peptide array binding signal intensity (ScLsb1): 32.5
SPOT peptide array binding signal intensity (ScLsb2): 7
SPOT peptide array binding signal intensity (ScLsb3): 148
SPOT peptide array binding signal intensity (ScLsb4): 18.5
SPOT peptide array binding signal intensity (ScMyo3): 2
SPOT peptide array binding signal intensity (ScMyo5): 0.5
SPOT peptide array binding signal intensity (ScNbp2): 224
SPOT peptide array binding signal intensity (ScPex13): 1
SPOT peptide array binding signal intensity (ScRvs167): 251
SPOT peptide array binding signal intensity (ScSho1): 182
SPOT peptide array binding signal intensity (ScSla1-D1-D2): ≤ 0
SPOT peptide array binding signal intensity (ScSla1-D3): ≤ 0
SPOT peptide array binding signal intensity (SpAbp1-D1): 36
SPOT peptide array binding signal intensity (SpBbc1): 7
SPOT peptide array binding signal intensity (SpBzz1-D1): 179
SPOT peptide array binding signal intensity (SpBzz1-D2): 1.5
SPOT peptide array binding signal intensity (SpCyk3): 10
SPOT peptide array binding signal intensity (SpHof1): 14.5
SPOT peptide array binding signal intensity (SpHof1-2): 18.5
SPOT peptide array binding signal intensity (SpHof1-3): 328
SPOT peptide array binding signal intensity (SpHse1): 315
SPOT peptide array binding signal intensity (SpLsb1): 3
SPOT peptide array binding signal intensity (SpLsb4): 157
SPOT peptide array binding signal intensity (SpMyo1): 107
SPOT peptide array binding signal intensity (SpNbp2): 55.5
SPOT peptide array binding signal intensity (SpPex13): 6.5
SPOT peptide array binding signal intensity (SpRvs167): 167
SPOT peptide array binding signal intensity (SpSla1-D1-D2): ≤ 0
SPOT peptide array binding signal intensity (SpSla1-D3): ≤ 0
